# Bioassay records as filed in PubChem BioAssay.
# hcDAF-12 act = activates DAF-12 receptor from parasite H. contortus; HEK293 hcDAF-12 lit1-tk-luc reporter, luminescence; 0% DMSO, 100% Δ7-dafachronic acid; activation, % at 6.8 µM; 370,000 tested, 1.4% active; AID 652067;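 active = activation above the mean of all tested compounds plus 3 SD, cut at about 5.5% in these data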;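 note: 100% = response to 3 µM Δ7-dafachronic acid high control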
# esBAF inh = inhibitors of esBAF chromatin remodeling in mouse ES cells; Bmi1-luciferase knock-in reporter, 24 h; 100% = twice the neutral-well signal; reporter increase, % at 12.5 µM; 350,000 tested, 2% active; AID 602393; in the data active = activation above about 40%; inconclusive = no clear call, values can overlap the other calls;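 note: 0% = median of the plate's neutral control wells and 100% = double that signal; a rise in the Bmi1 reporter signal indicates esBAF inhibition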
# ssDAF-12 act = activates DAF-12 receptor from parasite S. stercoralis; HEK293 ssDAF-12/GRIP1 lit1-tk-luc reporter, luminescence; % of 3 µM dafachronic acid response; activation, % at 6.8 µM; 370,000 tested, 1% active; AID 652126;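 active = activation above the mean over all tested compounds plus 3 SD, cut at about 0.9% in these data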;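 note: 0% = DMSO-only wells and 100% = 3 µM delta7-dafachronic acid wells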
# hgDAF12 agonist = agonists of H. glycines DAF-12 nuclear receptor. HEK293 GAL4-hgDAF12 UAS-luciferase reporter, agonist luminescence; normalized to butyrate control. activation, % at 6.8 µM. 370,000 tested, 1.8% active;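 active = activation above a cutoff set at the mean of all screened compounds plus 3 SD, cut at about 10% in these data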;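 note: 0% = DMSO wells and 100% = sodium butyrate wells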
# Wnt bcat act = activates Wnt/beta-catenin signaling in a reporter cell assay; 300,000 tested, 1.2% active; AID 743398; activator, plate reader; activation, % at 9.35 µM; in the data active = activation above about 30%, passing the limit was not always enough; inconclusive = no clear call, values can overlap the other calls;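 note: 0% = neutral control wells and 100% = positive control wells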
# DAX1 StAR inh = blocks DAX1 repression of SF-1 activated StAR promoter; HEK293T StAR-luciferase reporter, SF-1/DAX-1 repression relief; inhibition, % at 6.8 µM; 370,000 tested, 1.1% active;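 active = inhibition above the mean over all tested compounds plus 3 SD, cut at about 3.6% in these data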;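 note: 0% = DAX-1 cells with DMSO and 100% = cells lacking DAX-1 with DMSO; higher inhibition means more luminescence from relief of DAX-1 repression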
# Starred values were filed as active, the others as inactive; u = inconclusive; x = no result given. Rows were chosen to be rich in hits. Some 4.2% of all compounds tested hit in one or more screens of this group.
SMILES,hcDAF-12 act,esBAF inh,ssDAF-12 act,hgDAF12 agonist,Wnt bcat act,DAX1 StAR inh
O=C(C[C@H]1C[C@H]2c3cc(NC(=O)c4ccc5c(c4)OCO5)ccc3O[C@H]2[C@H](CO)O1)NCC(F)(F)F,x,4,x,x,x,x
Cc1noc(C)c1NC(=O)N(C)C[C@@H]1OCCCC[C@@H](C)Oc2ccc(NS(=O)(=O)c3cccs3)cc2C(=O)N([C@H](C)CO)C[C@H]1C,x,-10,x,x,x,x
COc1cccc(NC(=O)Nc2ccc(Br)cn2)c1,-2,47*,-1,10,-4,1
Cc1ccc(C)c(S(=O)(=O)NC(C)C(=O)Nc2ccc(-c3nc4ccccc4s3)cc2)c1 (stereo unspecified),4,52*,0,4,13,2
COc1ccc(NC(=O)N(C)C[C@H]2Oc3cc(C#CCN(C)C)ccc3S(=O)(=O)N([C@H](C)CO)C[C@H]2C)cc1,x,-2,x,x,x,x
CC(C)c1ccc(-c2csc(NC(=O)c3cccs3)c2C(=O)O)cc1,0,52*,-1,-5,12,-1
O=C(Cn1ccc([N+](=O)[O-])n1)N1CCCc2ccccc21,5,9,-1,3,32*,2
NC(=O)c1ccc(NC(=O)c2ccc3c(c2)OCO3)cc1,4,22,0,6,-1,3
O=C(N/N=C/c1cc(Br)c(Br)o1)c1cccnc1,-3,x,-1,0,2,0
C=CCn1c(SCC(=O)Nc2ccc3c(c2)OCO3)nnc1-c1cc(Br)ccc1O,-2,6,-1,-1,47*,-1
Clc1nnc(NN=C2CCCC2)c2ccccc12,4,x,1.3*,4,2,0
C[C@@H]1CN([C@@H](C)CO)C(=O)c2cc(NC(=O)c3ccncc3)ccc2O[C@H]1CN(C)Cc1ccc(Cl)c(Cl)c1,x,-1,x,x,x,x
CN(C)C(=O)c1cccc(-c2cnc3c(NC=O)cc(-c4ccccc4Cl)cn23)c1,-2,7,-1,12*,3,3
CO[C@H]1CN(C)C(=O)c2ccc(NC(=O)C3CC3)cc2OC[C@H](C)N(C)C[C@H]1C,x,-2,x,x,x,x
Cc1ccc(S(=O)(=O)N(C)C[C@@H]2Oc3ccc(NC(=O)Nc4ccc5c(c4)OCO5)cc3C(=O)N([C@H](C)CO)C[C@@H]2C)cc1,x,3,x,x,x,x
CCC(=O)N1CCc2cc(-c3csc(NC(=O)c4ccco4)n3)ccc21,0,45*,-1,-1,5,0
O=C(CSc1nnc(-c2ccccn2)o1)Nc1cccc(Cl)c1,1,65*,0,8,-2,1
C/C(CC(=O)Nc1ccc(C)c(Cl)c1)=N\NC(=O)c1ccco1,3,x,1.0*,12*,2,2
N/C(=N\OC(=O)c1ccc(Cl)c(Cl)c1)c1cccnc1,0,52*,-1,2,x,0
O=C(Nc1ccccc1)n1ccc(-c2ccc(-n3ccnc3)cc2)n1,1,x,-1,12*,-3,2
CCN1CCCC1CNC(=O)c1[nH]c2ccc(OC)cc2c1C (stereo unspecified),-1,-4,-1,2,0,0
COCC(=O)N(C[C@H]1N[C@@H](CO)[C@@H]1c1ccc(-c2cccnc2)cc1)C(C)C,x,-6,x,x,x,x
COC(=O)c1ccc(COc2ccc(CNCc3ccc(Cl)cc3)cc2)cc1,1,39,-1,12*,16,0
O=C(Nc1ccc(F)cc1)C(c1ccccc1)N1CCN(CC(=O)N2CCCC2)CC1 (stereo unspecified),-1,5,-1,2,13,-1
c1ccc(CSc2nnc(NC3CCCCC3)s2)cc1,1,x,0,12*,42*,3
SMILES,hcDAF-12 act,esBAF inh,ssDAF-12 act,hgDAF12 agonist,Wnt bcat act,DAX1 StAR inh
Cc1ccc(N2CN=c3s/c(=C\c4ccccn4)c(=O)n3C2)cc1,-1,77*,-2,0,3,1
Cc1c(C(=O)OCC(C)(C)CN(C)C)oc2ccccc12,0,29,-1,7,-3,4.0*
CCC(=O)Nc1ccc2c(c1)C(=O)N(C)[C@H]1CC[C@@H](CC(=O)N[C@@H](C)c3ccccc3)O[C@H]1CO2,x,-8,x,x,x,x
CCOc1ccc(C2C=C(c3ccc(C)cc3)Nc3nnnn32)cc1 (stereo unspecified),-1,x,-1,-1,x,0
CN1C(=O)C2(Oc3ccccc3C3CC(c4ccccc4)=NN32)c2ccccc21 (stereo unspecified),x,95*,x,x,x,x
Cc1cc(Cl)ccc1OCCn1cncn1,6.0*,x,0,4,-1,0
O=C1c2ccccc2NC(c2ccccn2)N1c1ccc(Cl)cc1 (stereo unspecified),6.2*,61*,-1,8,x,0
O=C(NC1CC1)C1=C[C@H](c2ccc3c(c2)OCO3)C[C@H](OCc2ccc(CO)cc2)O1,-1,5,0,11*,1,0
Cc1ccc2cc3cc(C(=O)N4CCCCC4C)oc3nc2c1 (stereo unspecified),5.9*,50*,1.0*,12*,x,4.2*
CN(C)/C=C/C(=O)c1ccc(-n2cccc2)cc1,-2,x,-1,-4,54*,0
C[C@H]1CN([C@@H](C)CO)C(=O)c2cc(NS(=O)(=O)c3ccc(F)cc3)ccc2O[C@@H]1CN(C)S(=O)(=O)c1ccccc1,x,3,x,x,x,x
COc1ccc(NC(=O)Nc2ccc3c(c2)[C@H]2C[C@@H](CC(=O)N4CCCCC4)O[C@H](CO)[C@H]2O3)cc1,x,5,x,x,x,x
c1ccc(-c2cc(-c3nc(-c4ccccn4)no3)c3ccccc3n2)cc1,0,-4,-1,0,x,1
Cc1cc(F)ccc1-c1cc(C(=O)NC2CCCCC2)[nH]n1,0,62*,0,7,13,2
Cc1cc(N2CCC(C(=O)NC3CC3)CC2)nc(-c2ccccc2)n1,0,0,-1,0,x,0
CC(=O)Nc1cccc(OCC(=O)Nc2ccccc2)c1,1,45*,0,7,38*,2
O=C(NC(=O)c1ccc(C(F)(F)F)cc1)Nc1ccc(-c2cnco2)cc1,0,x,-1,-1,-2,0
COc1ccccc1NC(=O)CCC(=O)Nc1nnc(C2CCCCC2)s1,1,2,-1,2,34*,0
COc1ccc(S(=O)(=O)N(C)C[C@@H]2OCCCC[C@@H](C)Oc3ccc(NC(=O)Nc4ccccc4)cc3C(=O)N([C@H](C)CO)C[C@H]2C)cc1,x,2,x,x,x,x
c1csc(Cc2nc3ccccc3[nH]2)c1,1,71*,-1,5,18,2
O=C(Nc1nc(-c2cccs2)cs1)c1ccc([N+](=O)[O-])o1,4,34,2.0*,0,18,-2
Cc1ccc(C(=O)NC(=S)Nc2ccc(N3CCN(C(=O)c4ccco4)CC3)cc2)cc1,0,-11,-2,-2,-3,-3
COc1cccc(N2C(C(C)=O)=NN(c3ccccc3)C2c2ccc(N3CCOCC3)cc2)c1 (stereo unspecified),1,21,1,11*,u,1
CO[C@@H]1CN(C)C(=O)c2ccc(NS(=O)(=O)c3cccc(F)c3)cc2OC[C@@H](C)N(C(=O)Cc2cccnc2)C[C@H]1C,x,0,x,x,x,x
O=C(Nc1nc(-c2ccc(-c3ccccc3)cc2)cs1)C1CCCO1 (stereo unspecified),-2,22,-2,0,x,-1
